From article PMC4336329 (PLoS ONE, 2015)
About 14,000 (4.5%) of roughly 310,000 compounds showed an effect of 50% or more. The effect is printed as a negative number. This excerpt belongs to a sample that is enriched for strong results.

The compounds below were run against human ether-à-go-go-related gene (hERG) potassium channel (human, UniProt Q12809) (assay: primary screen, population patch clamp on CHO cells stably expressing hERG; higher = less effect of the substance).
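Note: peak tail current of the secondary pulse compared with the same well before compound.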

human ether-à-go-go-related gene (hERG) potassium channel, sequence (Q12809 whole entry, looked up): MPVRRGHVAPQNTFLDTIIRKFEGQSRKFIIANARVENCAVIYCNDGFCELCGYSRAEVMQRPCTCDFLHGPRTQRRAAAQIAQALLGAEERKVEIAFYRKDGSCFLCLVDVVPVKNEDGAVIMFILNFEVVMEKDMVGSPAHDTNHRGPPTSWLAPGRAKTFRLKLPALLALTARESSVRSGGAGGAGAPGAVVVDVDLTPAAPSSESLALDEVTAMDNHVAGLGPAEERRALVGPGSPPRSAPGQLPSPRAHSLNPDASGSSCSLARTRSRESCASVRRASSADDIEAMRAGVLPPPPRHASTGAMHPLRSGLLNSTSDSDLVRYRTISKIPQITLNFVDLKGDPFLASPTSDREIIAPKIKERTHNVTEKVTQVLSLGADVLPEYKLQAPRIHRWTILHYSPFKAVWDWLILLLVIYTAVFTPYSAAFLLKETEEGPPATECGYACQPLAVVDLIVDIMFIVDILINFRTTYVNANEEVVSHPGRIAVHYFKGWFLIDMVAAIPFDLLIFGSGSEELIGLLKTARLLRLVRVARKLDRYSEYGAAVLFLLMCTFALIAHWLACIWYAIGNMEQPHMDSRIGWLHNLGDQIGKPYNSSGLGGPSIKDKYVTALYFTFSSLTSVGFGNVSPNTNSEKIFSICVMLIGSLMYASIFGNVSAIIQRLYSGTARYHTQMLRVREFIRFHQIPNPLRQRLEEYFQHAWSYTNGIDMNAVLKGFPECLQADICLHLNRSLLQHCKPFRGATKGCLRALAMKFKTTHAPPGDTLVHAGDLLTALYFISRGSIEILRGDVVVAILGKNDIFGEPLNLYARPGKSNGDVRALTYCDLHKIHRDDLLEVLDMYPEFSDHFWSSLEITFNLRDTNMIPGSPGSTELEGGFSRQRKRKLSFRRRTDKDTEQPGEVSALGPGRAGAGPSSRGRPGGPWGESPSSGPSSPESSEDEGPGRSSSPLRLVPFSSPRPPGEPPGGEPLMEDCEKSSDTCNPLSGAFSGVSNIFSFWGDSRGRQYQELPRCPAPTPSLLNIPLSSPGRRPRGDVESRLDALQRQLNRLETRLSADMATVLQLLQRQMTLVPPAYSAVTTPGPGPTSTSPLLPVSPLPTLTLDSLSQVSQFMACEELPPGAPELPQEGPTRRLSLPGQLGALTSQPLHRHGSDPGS

Compound	hERG current change (%, negative = inhibition) at 10uM
Cc1ccc(CC2CC(=O)N(CCc3ccc4c(c3)OCO4)C2=O)cc1 (stereo not drawn)	3.17%
CCC(=O)c1ccc(OCC(O)CN2CCN(S(=O)(=O)N3CCCCC3)CC2)cc1 (stereo not drawn)	-55.1%
CCOC(=O)N1CCN(C(=O)c2sc3nc(-c4ccc(F)cc4)cn3c2C)CC1	-62.1%
COc1cc(OC)cc(C(=O)NCC2CCCN(Cc3ccc(SC)cc3)C2)c1 (stereo not drawn)	-72.3%
Cc1ccc(S(=O)(=O)NCC(=O)NCCc2c[nH]c3ccccc23)cc1C	3.3%
CCC(=O)N1CCN(c2ccc(Cl)cc2NC(=O)c2ccc(N3CCCC3)c([N+](=O)[O-])c2)CC1	-6.9%
CCOc1ccccc1N1CCN(C(=O)CC(C)(C)C)CC1	0.665%
CSc1ccc(CNCC2CCCO2)cc1.Cl (stereo not drawn)	2.99%
CC(=O)Nc1sc(NC(=O)c2ccccc2)nc1-c1cccs1	0.00438%
CNC(=O)c1sc(-c2cccnc2)nc1C	-34.7%
CC1CN(c2ccc([N+](=O)[O-])cc2C(=O)N2CCOCC2)CC(C)N1 (stereo not drawn)	-9.17%
C=CCn1c(SCC(=O)Nc2cc(C)ccc2C)nnc1-c1cnccn1	-14.4%
Cc1ccc(C)c(NS(=O)(=O)c2cc3c4c(c2)CC(=O)N4CCC3)c1	4.86%
S=C(Nc1ccccc1)NC1CCN(Cc2ccccc2)CC1	-39.6%
O=C(O)c1ccccc1SSc1ccccc1C(=O)O	25.5%
CC1(C)CC(NC(=S)NCc2ccco2)CC(C)(C)N1	18.9%
Brc1ccc2c(c1)OCCOCCOCCOCCOCCOCCO2	-70.8%
O=C(c1ccccc1)C1CN(c2ccccc2)CC1c1ccc(Cl)cc1 (stereo not drawn)	27.1%
O=C(NCCN1CCCC1=O)C1CCC(=O)N(CCc2cccc(F)c2)C1 (stereo not drawn)	9.49%
CC(=O)Nc1sc2c(c1C(c1ccccn1)N1CCN(C)CC1)CCCC2 (stereo not drawn)	-12.9%
Cc1ccc(CN(C)C(=O)c2ccc3c(c2)NC(=O)CS3)o1	-17.2%

Compound	hERG current change (%, negative = inhibition) at 10uM
Cc1ccc(C(=O)NC(=S)Nc2ccccc2C(F)(F)F)cc1	16.3%
C/C=C(\C)CN1CCC(n2nccc2NC(=O)c2ccc(OC)cc2)CC1	2.92%
CCCCN(C)C(=O)C1CCN(CCCc2ccccc2)CC1.O=C(O)C(=O)O	-73.4%
CCOC(=O)C1(C)NC(c2ccco2)C2C(=O)N(c3ccccc3)C(=O)C21 (stereo not drawn)	10.4%
CCOc1ccccc1N1CCN(C(=O)c2cn(CC3CCCCC3)nn2)CC1	-9.95%
CC(C)Cn1c(N)c(C(=O)COC(=O)/C=C/c2cccs2)c(=O)n(C)c1=O	-49.9%
COCCn1cnc2c1c(=O)n(CC(=O)NN)c(=O)n2Cc1ccccc1	8.95%
O=C(CCN1C(=O)COc2ccccc21)N1CCN(c2ccccn2)CC1	-69.3%
COc1ccccc1N1CCN(c2nc3ccccc3nc2C(C#N)C(=O)OC(C)C)CC1 (stereo not drawn)	-12%
c1ccc2c(c1)NC(c1ccncc1)n1c-2nc2ccccc21 (stereo not drawn)	-66.2%
O=C(Cn1nc(-c2ccc(F)cc2)ccc1=O)Nc1ccc2c(c1)OCCO2	-0.525%
O=C(CN1CCC(C(=O)c2ccc(F)cc2)CC1)NCc1ccccc1F	-39.6%
CCOC(=O)C1=C(C)NC(=O)NC1c1ccc(N(CC)CC)cc1 (stereo not drawn)	-6.39%
CC(C)CCN1C(=O)c2ccc(C(=O)NCC3CCCO3)cc2C1=O (stereo not drawn)	-8.48%
Cc1cccc(CCNC(=O)CCS(=O)(=O)c2ccc(Br)cc2)c1	8.8%
c1ccc2c(c1)NC1(CCCC1)n1c-2nc2ccccc21	-9.46%
CCOC(=O)Nc1nc(-c2ccc(Cl)cc2Cl)cs1	11.7%
Cc1nc2cc(C(F)(F)F)ccc2n1C1CCN(CC(=O)NC(C)(C)C)CC1	-19.4%
Clc1cccc(CNCCc2ccc3c(c2)OCO3)c1.O=C(O)C(=O)O	-24%
Cc1onc(-c2ccccc2Cl)c1C(=O)OCc1nnc(-c2ccccc2)o1	-16.7%
CC12CCC(=O)N1C(C(=O)N1CCN(S(=O)(=O)c3ccccc3F)CC1)CS2 (stereo not drawn)	-30.1%

Compound	hERG current change (%, negative = inhibition) at 10uM
Cc1ccc(N(CC(=O)NCCc2ccccc2)C(=O)c2csnn2)cc1	-15.4%
COc1ccc(CN(CCN(C)C)Cc2ccccc2)c(OC)c1.O=C(O)C(=O)O	-46.1%
CCCCc1cc(=O)oc2cc(OCC(=O)NC3CCN(Cc4ccccc4)CC3)ccc12	-61.1%
O=C(CCS(=O)CCC(=O)NCc1ccccc1)NCc1ccccc1	17.7%
Cc1cccc(Cn2c(=O)c3c(nc4n3CCCN4Cc3ccccc3)n(C)c2=O)c1	-38.8%
O=C1N(Cc2cccc(Cl)c2)C[C@@H]2C[C@@H](c3c[nH]c4ccccc34)N3CCC[C@@]123	-74.8%
COc1ccc2[nH]c(C(=O)Nc3ccc(F)cc3Br)cc2c1	11.7%
CCN1CCCC1CNC(=O)c1ccccc1Cl (stereo not drawn)	-10.6%
CC(c1nnc(Sc2nnnn2-c2ccccc2)n1-c1ccc(F)cc1)N(C)C (stereo not drawn)	3.57%
CCCCNC(=O)c1sc2nc(C)cc(COC)c2c1-n1cccc1	-10.7%
Cc1cccc(C(=O)N(C)c2nnc(-c3ccncc3)s2)c1	1.3%
O=C(C1CC1)N1CCc2cc(Br)cc(S(=O)(=O)N3CCN(c4ccccn4)CC3)c21	-17.5%
Cc1ccc(S(=O)(=O)NCc2ccco2)c(C)c1C	-4.4%
Cl.O=C(/C=C/c1ccccc1)Nc1ccc(N2CCCCC2)cc1	5.7%
O=C(NCCSCc1ccc(Cl)cc1Cl)c1ccc(CN2CCOCC2)cc1	-54.6%
CCOC(=O)CSc1nc(-c2ccc3c(c2)OCO3)ccc1C#N	7.3%
CC(=O)Nc1ccc(NC(=O)C2CCCN(c3ncccn3)C2)cc1 (stereo not drawn)	2.63%
C/C(=N\Nc1nncc2ccccc12)c1ccc(OCC(=O)N(C)C)cc1	8.27%
COc1ccccc1NC(=O)c1ccc(C(=O)c2ccccc2)o1	-69.4%
CCn1c2ccccc2c2nnc(SCC(=O)N(C)C3CCS(=O)(=O)C3)nc21 (stereo not drawn)	-21%
COc1cccc(CNC(=O)CCC2CCCN(C(=O)c3cccc(Cl)c3)C2)c1 (stereo not drawn)	-20.9%

Compound	hERG current change (%, negative = inhibition) at 10uM
Cc1ccccc1NS(=O)(=O)c1ccc(C)c(C(=O)N2CCOCC2)c1	1.47%
CCCC(=O)Nc1ccc2c(c1)nc1n2CCOC1	6.13%
Cc1ccc(C(=O)OCc2nnc(-c3ccccc3)o2)s1	-7.37%
O=C(CN(C(=O)c1csnn1)c1cccc2ccccc12)NC1CCCC1	-2.34%
CCCCC(=O)Nc1nnc(-c2ccco2)o1	-0.241%
COc1ccc(C(=O)C[n+]2cccc(C)c2C)cc1[N+](=O)[O-].[Br-]	-13.2%
C[N+]1(CC(O)COc2ccccc2)CCN(C(=O)c2ccc([N+](=O)[O-])cc2)CC1.[I-] (stereo not drawn)	-9.95%
O=c1c2ccccc2oc2cc(NCCCN3CCOCC3)ccc12	-29.7%
CCN(c1ccccc1)S(=O)(=O)c1ccc(C(=O)N(CCCN(C)C)c2nc3c(C)cccc3s2)cc1.Cl	-34.7%
COc1cc(S(=O)(=O)NCc2ccncc2)c(OC)cc1Cl	6.57%
O=C1CN(C(=O)c2cc3ccccc3oc2=O)C(c2ccc(F)cc2)c2cc(Br)ccc2N1 (stereo not drawn)	-68.6%
Cl.O=C(CCN1CCOCC1)c1ccccc1	3.53%
O=C(NCCC(=O)N(CCc1ccccc1)Cc1ccccc1)c1ccc(Br)cc1	-44.9%
O=C(OCC(=O)N1CCc2ccccc2C1)c1cccnc1Cl	-0.321%
O=C(NCCc1c[nH]c2ccccc12)C1Cc2ccccc2CN1C(=O)c1ccco1 (stereo not drawn)	-71.6%
Cc1c(C(=O)OCC(C)(C)CN(C)C)oc2ccccc12.Cl	-52%
COc1ccc(-c2c(C)n([O-])c(C)c(-c3ccccc3)[n+]2=O)cc1OC	7.35%
Cl.O=C(COc1ccc(Cl)cc1)N1CCN(Cc2ccc3c(c2)OCO3)CC1	-48.2%
CC(=O)c1cccc(NC(=O)CN2CCN(Cc3ccccc3)CC2)c1.Cl	-10.9%
C/C(=N\NC(=O)c1ccco1)c1cc(Cl)sc1Cl	-6.11%
CCOC(=O)C1CN(S(=O)(=O)c2ccc(OC)cc2)c2cc(S(=O)(=O)CC)ccc2O1 (stereo not drawn)	-52%
